Assay outcomes as filed in PubChem BioAssay.
G9a block: inhibitors of human histone lysine methyltransferase G9a; actives 8.8% (n = 350,000); Potency, µM (top dose mostly 102 µM), most hits filed as inhibitors; Q96KQ7; G9a H3K9 monomethylation, AlphaScreen, 2 h; AID 504332; note: nearly all actives have a fitted effect of over 75% in size
Target sequence (Q96KQ7 913-1193 limits assumed): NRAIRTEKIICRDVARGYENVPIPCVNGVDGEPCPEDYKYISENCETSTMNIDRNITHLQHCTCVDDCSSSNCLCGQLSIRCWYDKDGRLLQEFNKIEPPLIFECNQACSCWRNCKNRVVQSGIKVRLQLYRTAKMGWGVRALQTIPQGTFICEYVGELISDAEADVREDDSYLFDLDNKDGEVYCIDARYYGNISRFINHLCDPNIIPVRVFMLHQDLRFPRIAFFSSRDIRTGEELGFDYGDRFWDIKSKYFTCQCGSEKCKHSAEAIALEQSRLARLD
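Using a bead-based AlphaScreen, monomethylated H3K9 product from 2 h room-temperature reactions (G9a 20 nM, peptide 500 nM, SAM 20 uM) was detected with 0.5 ug/mL rabbit anti-H3K9me1 antibody.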
JMJD2A Tudor: inhibitors of human JMJD2A Tudor domain. Potency, µM (titrated, usually from 114 µM), actives largely listed as inhibitors. actives 4.4% (n = 390,000). AlphaScreen JMJD2A-Tudor / H3K4me3 peptide binding. O75164; note: nearly all actives have a fitted effect of over 50% in size
Six1-Eya2 inh: blocks human Six1 binding to Eya2; Q15475+O00167; AlphaScreen GST-Six1/His-Eya2 binding, biochemical; stronger effect = lower value; activity change, % (test concentration not listed); actives 0.56% (n = 360,000); in the data active = activity change below about -65%; inconclusive = mostly about -30% to -63%
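AlphaScreen with GST-Six1 and His-Eya2 (5X mix: 250 nM and 500 nM), glutathione donor and nickel acceptor beads; buffer 50 mM Tris pH 8.0, 300 mM NaCl, 1 mM TCEP; 1 h at 37 C in the dark.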
CtBP-E1A inh: CtBP/E1A binding inhibition; AlphaScreen GST-E1A/His-CtBP binding, 1536-well; stronger effect = lower value; actives 0.49% (n = 340,000); activity change, % (concentration not given with the values); in the data active = activity change below about -65%; inconclusive = mostly about -30% to -63%
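Homogeneous bead-based format: GST-tagged E1A captured on glutathione donor beads, His-tagged CtBP on nickel acceptor beads; compounds precede bead addition by 2 h at 37 °C.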
HP1b binding inh: blocks HP1-beta chromodomain binding to methylated histone tails. Potency, µM (titrated, usually from 114 µM), hits mostly inhibitors. AlphaScreen HP1-beta / biotin-H3K9me3 peptide binding. actives 0.56% (n = 390,000); note: nearly all actives have a fitted effect of over 70% in size
Target sequence (P83916 whole entry, looked up): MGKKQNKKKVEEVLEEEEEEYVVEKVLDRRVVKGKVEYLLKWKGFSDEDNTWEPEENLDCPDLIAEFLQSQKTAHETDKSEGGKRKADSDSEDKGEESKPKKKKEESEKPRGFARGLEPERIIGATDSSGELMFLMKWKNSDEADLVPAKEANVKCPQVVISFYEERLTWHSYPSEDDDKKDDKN
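Compound inhibition of the preformed complex between 50 nM HP1-beta and 50 nM biotinylated H3K9me3 peptide was read by AlphaScreen. Buffer was PBS pH 7.4 with 0.01% Tween-20. Incubations ran 30 min at room temperature, with 10 ug/mL donor/acceptor beads.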
BAZ2B inh: blocks human BAZ2B | AlphaScreen BAZ2B-H3K14Ac peptide displacement | Potency, µM (doses to about 114 µM), actives largely listed as inhibitors | actives 4.4% (n = 360,000) | AID 504333; note: nearly all actives have a fitted effect of over 60% in size
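AlphaScreen luminescence quantifies BAZ2B engagement of H3K14Ac peptide; the protein and biotinylated peptide are both at 50 nM final, buffer PBS pH 7.4 with 0.01% Tween-20, all steps at room temperature.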
Of the large screens only hits and unclear results are named; the others gave an inactive call. Hits are enriched below; roughly 10% of the tested compounds scored in any of these assays. Unless noted, calls come from the whole dose curve; as a rule, active = well fitted inhibition curve with a large enough effect; inconclusive = small, poorly fitted or top-dose-only effect; inactive = no such curve, though single readings can be large or run the other way.

Cc1cccc(NC(=O)C2CCN(S(=O)(=O)c3ccc4c(c3)CCCN4C(=O)C3CCC3)CC2)c1	none (no result: Six1-Eya2 inh, CtBP-E1A inh)
O=P(c1ccccc1)(c1ccccc1)C(O)c1ccccn1 (centres undefined)	JMJD2A Tudor inconclusive, BAZ2B inh 20µM (no result: G9a block, CtBP-E1A inh)
Cc1cc(C(F)(F)F)n2nc(-c3cccs3)cc2n1	none (no result: G9a block)
COc1cccc(C(=O)Nc2ccccc2-c2nnc(-c3cccc(OC)c3)o2)c1	none (no result: Six1-Eya2 inh, CtBP-E1A inh)
Cc1ccc(C)n1N1C(=O)/C(=C\c2ccc(Cl)cc2)SC1=S	G9a block inconclusive, JMJD2A Tudor 39.8µM, BAZ2B inh 2.82µM
COc1ccc(NC(=O)CCN2CCN(Cc3ccccc3)CC2)c(OC)c1	none (no result: CtBP-E1A inh)
Cn1cc(S(=O)(=O)N2CCCCCC2)cc1C(=O)Nc1ccc(Cl)c(C(F)(F)F)c1	BAZ2B inh inconclusive (no result: Six1-Eya2 inh, CtBP-E1A inh)
O=S(=O)(Cc1ccc(Cl)cc1)N1CCN(Cc2ccccc2)CC1	G9a block inconclusive
Cc1cccc(OCc2n[nH]c(=S)n2C2CCCCC2)c1	G9a block 1.78µM, JMJD2A Tudor inconclusive
CC1CC(=O)c2c(cc3c(-c4c(O)cc(O)c5c(O)c6c(cc45)OC(C)CC6=O)c(O)cc(O)c3c2O)O1 (centres undefined)	G9a block inconclusive, JMJD2A Tudor 44.7µM, Six1-Eya2 inh inconclusive, CtBP-E1A inh inconclusive, HP1b binding inh inconclusive, BAZ2B inh 39.8µM
Cc1cccc(NC(=O)CNC(=O)CCc2nc3sc4c(c3c(=O)[nH]2)CCCC4)c1C	G9a block 50µM, JMJD2A Tudor 40µM, HP1b binding inh inconclusive, BAZ2B inh 40µM
CCc1ccccc1NC(=O)CN1C(=O)COc2ccc(S(=O)(=O)N3CCCCCC3)cc21	none (no result: Six1-Eya2 inh, CtBP-E1A inh)
CCc1cccc(C)c1NC(=O)CN1CCCN(Cc2ccccc2Cl)S1(=O)=O	none (no result: Six1-Eya2 inh, CtBP-E1A inh)
Cc1cc(NC(=O)CN2CC3CC(C2)c2cccc(=O)n2C3)nc2c1c(=O)oc1ccccc12 (centres undefined)	G9a block 35µM, BAZ2B inh inconclusive (no result: JMJD2A Tudor, Six1-Eya2 inh, CtBP-E1A inh, HP1b binding inh)
CC(=O)Nc1cccc(S(=O)(=O)N2CCN(S(=O)(=O)c3ccc4c(c3)OCCO4)CC2)c1	none (no result: G9a block, Six1-Eya2 inh, CtBP-E1A inh, HP1b binding inh, BAZ2B inh)
CCc1ccc(-n2c(=O)c3sc4ccccc4c3n(CC(=O)NC3CCCC3)c2=O)cc1	none (no result: Six1-Eya2 inh, CtBP-E1A inh)
CC(C)(C)NC(=O)C(c1ccc(F)cc1)N(CCc1ccccc1)C(=O)c1ccn[nH]1 (centres undefined)	JMJD2A Tudor 28µM
COCCn1c(=O)[nH]c(=O)c2c1nc(-c1ccc(-c3ccc(Cl)cc3[N+](=O)[O-])o1)n2Cc1ccccc1	G9a block 8.91µM, JMJD2A Tudor inconclusive, HP1b binding inh inconclusive, BAZ2B inh inconclusive
CCOc1ccc(-c2cc3nc(C4CCN(C(=O)OC(C)(C)C)CC4)c(C(=O)Nc4cccc(Cl)c4C)cn3n2)cc1	none (no result: Six1-Eya2 inh, CtBP-E1A inh)
Cc1ccc2cc3cc(C(=O)N4CCN(c5ccccc5)CC4)oc3nc2c1	none (no result: Six1-Eya2 inh, CtBP-E1A inh)
Cc1ccc(C(=O)N2CCCC(Nc3ccc(C(C)C)cc3)C2)cn1 (centres undefined)	G9a block 39.8µM
C=CCn1c(SCC(=O)N(C)C2CCS(=O)(=O)C2)nnc1-c1ccccc1 (centres undefined)	G9a block 56µM
O=C(OCc1cc(=O)n2nc(-c3cccs3)sc2n1)c1ccccc1Cl	none (no result: Six1-Eya2 inh, CtBP-E1A inh)
O=C(O)c1ccccc1N/N=C/C1=C(N2CCOCC2)C(=C\c2ccccc2)/CC1	JMJD2A Tudor inconclusive, HP1b binding inh inconclusive, BAZ2B inh 50µM (no result: G9a block)
O=C(N/N=C/c1cccnc1)c1cccc(S(=O)(=O)Nc2cccc(Cl)c2)c1	none
N#Cc1c(NC(=O)C2CC(c3ccccc3O)=NO2)sc2c1CCC2 (centres undefined)	G9a block 8.9µM
COc1ccc(C2C(C(=O)c3ccco3)=C(O)C(=O)N2CC2CCCO2)c(OC)c1 (centres undefined)	G9a block inconclusive, JMJD2A Tudor inconclusive
Cc1c(NC(=O)c2ccc(OC(C)C)cc2)cccc1-c1nc2ncccc2o1	none (no result: Six1-Eya2 inh, CtBP-E1A inh)
O=C(N/N=C1/CC2C=CCC12)c1ccco1 (centres undefined)	JMJD2A Tudor 50µM
Cc1cc2oc(C(=O)Nc3sc4c(c3C(=O)NCC3CCCO3)CCCC4)cc(=O)c2cc1C (centres undefined)	none (no result: Six1-Eya2 inh, CtBP-E1A inh)
CCOC(=O)c1c(NC(=O)COc2ccccc2OCC)sc2c1CC(C)(C)NC2(C)C	G9a block inconclusive
Cn1c(C(=O)NCc2ccc3c(c2)OCO3)cc2sccc21	G9a block inconclusive, JMJD2A Tudor inconclusive, BAZ2B inh inconclusive
COc1ccc(-c2nc(-c3cccs3)c(-c3cccs3)[nH]2)cc1O	G9a block inconclusive, JMJD2A Tudor inconclusive, Six1-Eya2 inh inconclusive, CtBP-E1A inh inconclusive, BAZ2B inh 44.7µM
Cc1ccc2oc(=O)c(/C=C(\O)c3ccccc3)nc2c1	G9a block 7.94µM
CC(=O)C1=C(O)C(=O)N(c2ccc(Br)cn2)C1c1cccc([N+](=O)[O-])c1 (centres undefined)	none
